Screens (PubChem)
ELG1 repair inh: blocks ELG1-dependent DNA repair in HEK293T cells | 330,000 compounds, 2.3% hits | HEK293T ELG1-luciferase reporter, luminescence, 16 h; DNA damage induced by 5-fluorouridine | AID 504467 | Potency, µM (top dose mostly 46.1 µM), for inactives: at the highest dose activity change, negative = inhibition, usual class: inhibitors; also: potency is read from the fitted curve at half-maximal effect; nearly all actives have a fitted effect of over 55% in size
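HEK293T cells expressing luciferase-tagged ELG1 (2,000/well) received 5-Fluorouridine plus compound or DMSO for 16 hr at 37 °C. Luciferase was read by ONE-Glo luminescence after 30 min at room temperature.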
DT40 TDP1 no CPT: qHTS for Inhibitors of human tyrosyl-DNA phosphodiesterase 1 (TDP1): qHTS in cells in absence of CPT. AID 686978, 2013. DT40 Tdp1-/- hTDP1 cells, no CPT, ATP luminescence, 48 h. Potency, µM (doses to about 46.2 µM), for the others: at the highest dose activity change, negative = growth inhibition, hits mostly inhibitors. 420,000 compounds, 15% hits; also: potency is read from the fitted curve at half-maximal effect; nearly all actives have a fitted effect of over 55% in size
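Stably hTDP1-transfected Tdp1-null chicken DT40 cells were treated with library compounds minus camptothecin and grown for at least 48 hr at 37 °C, after which cellular ATP was quantified by luminescence.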
TDP1 cell CPT: growth inhibition of DT40 Tdp1-/-;hTDP1 cells with camptothecin (screen for TDP1 inhibitors) | Potency, µM (doses to about 46.2 µM), for the others: at the top dose activity change, negative = growth inhibition, usual class: inhibitors | chicken DT40 Tdp1-/-;hTDP1 cells + 20 nM CPT, ATP luminescence, 48 h | AID 686979 | 420,000 compounds, 12% hits; also: potency is read from the fitted curve at half-maximal effect; nearly all actives have a fitted effect of over 55% in size
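Chicken DT40 Tdp1-/- cells complemented with human TDP1, 400 cells/well, exposed to compounds plus 20 nM camptothecin for at least 48 h at 37 C; viability read as ATP content by CellTiter-Glo luminescence.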
HT1080 IDH1KD tx: toxicity to HT-1080 IDH1 knockdown cells (counter line); HT-1080 IDH1 knockdown viability, ATP luminescence, 48 h; Potency, µM (titrated, usually from 46.1 µM), for the others: at the top dose activity, negative = toxicity, most hits filed as cytotoxic; 360,000 compounds, 2% hits; AID 686971;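 also: potency is read from the fitted curve at half-maximal effect; 0% = DMSO wells and -100% = cell-free medium wells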
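HT-1080-IDH1KD cells (IDH1 knocked down), 750/well in RPMI with 5% FBS, treated with compound 48 h at 37 degrees C. Viability by CellTiter-Glo luminescence, normalised to DMSO and no-cell wells; concentration-response curves classed.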
HT1080-NT tox: kills 2HG-producing HT-1080-NT fibrosarcoma cells | HT-1080-NT fibrosarcoma viability, CellTiter-Glo ATP luminescence, 48 h | Potency, µM (series often up to 46.1 µM), for inactives: at the top dose activity, negative = less viability, most hits filed as cytotoxic | 360,000 compounds, 1.6% hits;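 also: NT is the 2HG producing partner of a matched IDH1 knockdown line; potency is read from the fitted curve at half-maximal effect; 0% = DMSO-treated cells and -100% = media-only wells without cells; nearly all actives have a fitted effect of over 55% in size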
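Toxicity toward the 2HG-producing NT line was scored as %Activity, normalised to DMSO and no-cell wells, from CellTiter-Glo luminescence after 48 hours' treatment.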
IL-1B inflam inh: inflammasome signaling inhibition, IL-1 beta readout. THP-1 LPS/ATP IL-1B secretion, AlphaLISA, 16 h; active compounds read low. activity change, % at 57.5 µM. 360,000 compounds, 4.7% hits; in the data active = activity change below about -50%; inconclusive = mostly about -30% to -49%
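Secreted IL-1B measured by AlphaLISA bead assay after 16 h compound exposure of THP-1 cells; compounds (final up to 57.5 uM) added 1 h before LPS (250 ng/mL) and ATP (1.25 mM) stimulation; lower signal means less secretion.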
The depositor's hits bear a star; [ ] = remark or other dose. In the library only some 19% were active in any assay of this set; here they are far more common. Unless noted, calls follow the shape of the dose curve; as a rule, active = well fitted curve in the direction sought with a large enough effect; inconclusive = small, poorly fitted or top-dose-only effect, or another doubt; inactive = no such curve, though single readings can be large; an effect the other way counts as inactive or inconclusive. Unless noted, % is scaled to controls: 0 for no effect and ±100 for the full control effect.

Screening CC(C)(C)C1CCc2c(sc(NC(=O)c3cc4ccccc4c(=O)o3)c2C(N)=O)C1 (centres undefined) returned DT40 TDP1 no CPT -29% and TDP1 cell CPT -10%.
Screening O=C(NCC1OCCc2ccccc21)c1ccc(NC(=O)c2ccc(Cl)cc2)cc1 (centres undefined) returned ELG1 repair inh inconclusive, DT40 TDP1 no CPT 16µM*, TDP1 cell CPT 23µM*, HT1080 IDH1KD tx inconclusive, HT1080-NT tox 21µM* and IL-1B inflam inh -5.
For COCCNC(=O)C1CCCN(C(=O)C2(c3ccc(Cl)cc3)CCCC2)CC1 (centres undefined) the results were DT40 TDP1 no CPT inconclusive, TDP1 cell CPT -23%, HT1080 IDH1KD tx -1%, HT1080-NT tox 4% and IL-1B inflam inh 12.
For C[C@H](NC(=O)c1nc[nH]c1C(=O)N1CCN(c2ccccc2)CC1)C(=O)OCc1ccccc1 the results were ELG1 repair inh 15%, DT40 TDP1 no CPT inconclusive, TDP1 cell CPT 18µM*, HT1080 IDH1KD tx 0%, HT1080-NT tox -2% and IL-1B inflam inh -3.
`Cc1cc(SCC(=O)NC2CC2)nc2ccccc12` gave ELG1 repair inh inconclusive, DT40 TDP1 no CPT -8%, TDP1 cell CPT 2%, HT1080 IDH1KD tx 6%, HT1080-NT tox 9% and IL-1B inflam inh -6.
Screening CCOC(=O)c1c(NC(=O)CN2C(=O)NC3(CCCC3)C2=O)sc(C)c1CC returned ELG1 repair inh -8%, DT40 TDP1 no CPT inconclusive, TDP1 cell CPT inconclusive, HT1080 IDH1KD tx -14%, HT1080-NT tox -10% and IL-1B inflam inh -57*.
`O=C(O)/C=C/C(=O)NC1CCCCC1` gave ELG1 repair inh 13%, DT40 TDP1 no CPT 5%, TDP1 cell CPT -4%, HT1080 IDH1KD tx -1%, HT1080-NT tox -1% and IL-1B inflam inh 0.
O=C(NC(=S)N1CCN(c2nc(-c3ccccc3)cs2)CC1)c1cncc(Br)c1 was read as ELG1 repair inh inconclusive, DT40 TDP1 no CPT inconclusive, TDP1 cell CPT 10µM*, HT1080 IDH1KD tx -16%, HT1080-NT tox -16% and IL-1B inflam inh 51.
For CN1CCN(C(=O)c2ccc3c(Cl)c4c(nc3c2)CCCC4)CC1 the results were ELG1 repair inh inconclusive, DT40 TDP1 no CPT -29%, TDP1 cell CPT inconclusive, HT1080 IDH1KD tx -2%, HT1080-NT tox 2% and IL-1B inflam inh -3.
For COc1cc(/C=C/C(=O)OCC(=O)NCc2ccco2)ccc1O the results were ELG1 repair inh -9%, DT40 TDP1 no CPT 16µM*, TDP1 cell CPT 21µM*, HT1080 IDH1KD tx -19%, HT1080-NT tox -15% and IL-1B inflam inh 2.
Screening CC(O)(c1ccc(F)c(F)c1)c1nc(-c2cccc3cccnc23)cs1 (centres undefined) returned DT40 TDP1 no CPT -21%, TDP1 cell CPT inconclusive, HT1080 IDH1KD tx -18%, HT1080-NT tox inconclusive and IL-1B inflam inh 7.
`COc1ccc2[nH]c3c(c2c1)CCN1C(=O)C(CC(=O)NC(C)(C)C)C[C@H](C(=O)N2CCOCC2)[C@@]31CCC1CCCC1` (some centres undefined) gave ELG1 repair inh 14%, DT40 TDP1 no CPT -26%, TDP1 cell CPT -29%, HT1080 IDH1KD tx 3%, HT1080-NT tox 2% and IL-1B inflam inh 10.
CN(C)CCC(=O)C(Cc1ccccc1)c1ccccc1 (centres undefined) was read as DT40 TDP1 no CPT 4.6µM*, TDP1 cell CPT 5.2µM*, HT1080 IDH1KD tx inconclusive, HT1080-NT tox -39% and IL-1B inflam inh -99*.
CC(C)C(C(=O)NC1CCCC1)N1CCN(c2ncccc2C#N)CC1 (centres undefined) was read as DT40 TDP1 no CPT 1%, TDP1 cell CPT -1%, HT1080 IDH1KD tx 15%, HT1080-NT tox 12% and IL-1B inflam inh -11.
